Test [1] in a line: NCI Yeast Anticancer Drug Screen. Data for the rad50 strain (AID 155).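 Further: 0% = growth of vehicle-only cultures of the same strain.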 Conditions: S. cerevisiae rad50 strain growth inhibition; at 50.0 µM; stronger effect = higher value. Summed up:
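DNA repair mutant yeast, compound exposure, growth read-out; inhibition is taken relative to vehicle.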

Test [2] can be described thus: NCI Yeast Anticancer Drug Screen. Data for the mec2-1 strain (AID 157). The settings on record: S. cerevisiae mec2-1 strain, at 50.0 µM, stronger effect = higher value. The method, boiled down: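 Cells of the genetically defined mec2-1 yeast strain are incubated with test compound. Inhibition of growth is calculated against vehicle-treated controls.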
Test [3] can be described thus: NCI Yeast Anticancer Drug Screen. Data for the sgs1 mgt1 strain (AID 161).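 Further: 0% = growth of cultures given vehicle only.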 Conditions: S. cerevisiae sgs1 mgt1 strain, at 50.0 µM, stronger effect = higher value. The method, boiled down:
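Inhibition of yeast growth, normalised to vehicle-treated controls, is reported for a strain bearing genetic alterations in DNA damage repair.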

The nature of test [4]: NCI Yeast Anticancer Drug Screen. Data for the cln2 rad14 strain (AID 165).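 Further: 0% = growth equal to vehicle treated cultures.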 The settings on record: S. cerevisiae cln2 rad14 strain, at 50.0 µM, stronger effect = higher value. Summed up:
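The screen exposed genetically defined yeast (cln2 rad14) to test compounds and scored growth inhibition relative to vehicle-treated controls.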

Test [5] can be described thus: NCI Yeast Anticancer Drug Screen. Data for the bub3 strain (AID 167). The settings on record: S. cerevisiae bub3 mutant strain, at 50.0 µM, stronger effect = higher value. The method, boiled down: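 In this screen, a yeast mutant lacking normal mitotic checkpoint function is challenged with compound. Relative growth versus vehicle gives the inhibition value.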
A short description of test [6]: NCI Yeast Anticancer Drug Screen. Data for the mlh1 rad18 strain (AID 175). The settings on record: S. cerevisiae mlh1 rad18 strain growth inhibition; at 50.0 µM; stronger effect = higher value. The method, boiled down:
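Compound-treated yeast growth, normalised to vehicle controls. Strain bears defined DNA repair mutations.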

Compounds without any hit were thinned out: in the full panel of roughly 79,000, 15% have a hit. A number with no mark means an inactive call. Calls of active or inactive are those of the source. No stated cut-off is given here; in the data, active means growth inhibition above about 70%; inactive means the rest.

Turning to `COc1ccc(C)cc1NC(=S)NC(=O)c1ccc(Cl)cc1Cl`, the growth inhibition is 1.7% in test [1]; 13.7% in test [2]; 8.15% in test [3]; -12.6% in test [4]; 4.7% in test [5]; 0.75% in test [6].
`O=C(Oc1ccc(OC(=O)c2ccccc2)c(C2CCCCCC2)c1)c1ccccc1`: the growth inhibition in test [1] was 32.9%; in test [2], -1.75%; in test [3] it was 25.1%; in test [4], 14.3%; in test [5], 7.1%; in test [6] it was 9%.
Regarding `COc1cc(OC)c(/C=C2\N=C(C)N(Nc3nnc(NN4C(=O)/C(=C/c5c(OC)cc(OC)cc5OC)N=C4C)c4ccccc34)C2=O)c(OC)c1`, the growth inhibition in test [1] is -0.15%; in test [2], -2.25%; in test [3], -12.8%; in test [4], -2.5%; in test [5] it was -2.7%; in test [6], 8.15%.
Regarding `CCOC(=O)C1(C)CCC(C(C(=O)O)C(=O)O)CC1=O` (stereo not drawn), the growth inhibition in test [1] was -10.5%; in test [2], 9.95%; in test [3] it was 13.7%; in test [4] it was 20.2%; in test [5], 21.4%; in test [6], -12.5%.
With `O=[N+]([O-])c1ccc2c(ccn2C2OCC(O)C(O)C2O)c1` (stereo not drawn), the growth inhibition in test [1] was 5.7%; in test [2] it was 13.6%; in test [3] it was 8.7%; in test [4], -3.55%; in test [5] it was 18.1%; in test [6], -2.7%.
For the compound `Cc1cccc(C(=O)c2ccccc2)c1C(=O)O`, the growth inhibition in test [1] is 10.7%; in test [2], 2.45%; in test [3], 4.55%; in test [4], 2.45%; in test [5], -9.25%; in test [6] it was 2.15%.
Regarding `N=c1c(-c2ccccc2)cc2ccccc2n1O`, the growth inhibition in test [1] is 7.6%; in test [2], 10.3%; in test [3], -6.95%; in test [4], -0.1%; in test [5], -5.35%; in test [6] it was -5.25%.
On to `CC(C)(C)S(=O)(=O)C[N+]1(C)CCOCC1`, for which the growth inhibition was 37.1% in test [1]; 11.6% in test [2]; -1.6% in test [3]; -2% in test [4]; -3.25% in test [5]; 5.35% in test [6].
Regarding `COC(=O)CC(C)N(c1cccc(Cl)c1)S(=O)(=O)c1ccc(C)cc1` (stereo not drawn), the growth inhibition was 52.3% in test [1]; 7.1% in test [2]; 76.3% (active) in test [3]; -30.9% in test [4]; 24.1% in test [5]; 32.5% in test [6].
For the compound `Cc1ccc(S/C=C/C(=O)Nc2ccccc2)cc1`, the growth inhibition in test [1] is -10.8%; in test [2] it was 13.4%; in test [3], 7.1%; in test [4] it was 43.1%; in test [5], 2.85%; in test [6] it was 5.6%.
For `O=c1ccn(C2OC(CF)C(O)C2O)c(=O)[nH]1` (stereo not drawn), the growth inhibition in test [1] was 1.8%; in test [2], -2.85%; in test [3], -1.4%; in test [4], 9.05%; in test [5], 0.7%; in test [6] it was -9.9%.
In the case of `COC(=O)C(C)(C)N=CN(C)C`, the growth inhibition in test [1] was -19.7%; in test [2], 13.1%; in test [3], -7.8%; in test [4], 15.5%; in test [5], -27.9%; in test [6], 3.55%.
`Cn1c(C(=O)NN)cc2cc(OCc3ccccc3)ccc21`: the growth inhibition in test [1] is 30.1%; in test [2] it was 5.75%; in test [3], 7.2%; in test [4] it was 4.55%; in test [5], 13.2%; in test [6], 2.4%.
Consider `C[C@@]1(N2C(=O)OC(c3ccccc3)C2=O)C(=O)N2CCS[C@@]21c1ccccc1` (stereo partly drawn), for which the growth inhibition is 4.2% in test [1]; 2.6% in test [2]; 11.8% in test [3]; 11.3% in test [4]; 5.85% in test [5]; 1.25% in test [6].
Take `CCCNC(=O)c1cccc(-c2cccc(C(=O)NCCC)c2)c1`: the growth inhibition in test [1] is 30.1%; in test [2], -10.3%; in test [3], 28.4%; in test [4], 12.3%; in test [5] it was 25.4%; in test [6] it was 31.6%.
Take `[Fe+2].[NH-]C(Cc1ccc(O)cc1)C(=O)O.[NH-]C(Cc1ccc(O)cc1)C(=O)O` (stereo not drawn): the growth inhibition in test [1] was 15.1%; in test [2], 8.25%; in test [3], 24.1%; in test [4], 23.4%; in test [5], -2.4%; in test [6] it was 30.1%.
Regarding `CC1N(/N=C/c2ccccc2)C(c2ccccc2)C(c2ccccc2)N1/N=C/c1ccccc1` (stereo not drawn), the growth inhibition in test [1] is 11.4%; in test [2], 15%; in test [3] it was 17.2%; in test [4], 5.3%; in test [5], 1.75%; in test [6], 6.25%.
As to `Cc1cccc(NC(=O)c2cccc([N+](=O)[O-])c2C(=O)O)c1C`, the growth inhibition is 4.8% in test [1]; 11.9% in test [2]; 3.75% in test [3]; -7.15% in test [4]; 25.6% in test [5]; 10.8% in test [6].
In the case of `COc1cc2c(c(C3(O)C(=O)N(C)c4ccccc43)c1OC)OCO2` (stereo not drawn), the growth inhibition in test [1] is 1.95%; in test [2], -12.4%; in test [3] it was 12.8%; in test [4] it was -53.1%; in test [5], -52.6%; in test [6] it was 4.9%.
`CN(C)c1ccc(/C=N/NC(=O)c2ccccc2NC(=O)c2ccc(Cl)cc2)c(Cl)c1`: the growth inhibition was 1.4% in test [1]; 0.45% in test [2]; 19.9% in test [3]; -6.3% in test [4]; -6.1% in test [5]; 0.5% in test [6].
As for `NC(=O)C(=O)N/N=C1\C(=O)N(c2ccc(Cl)cc2Cl)C(=O)C1C(=O)Nc1ccc(Cl)cc1Cl` (stereo not drawn), the growth inhibition in test [1] was -0.65%; in test [2], -0.55%; in test [3] it was -15.5%; in test [4], 22.4%; in test [5] it was -14.2%; in test [6], -16.3%.
Take `O=c1cc2c(n[nH]1)CCCC2`: the growth inhibition is 8.85% in test [1]; 4.55% in test [2]; 2.55% in test [3]; 16.9% in test [4]; -0.75% in test [5]; 11.4% in test [6].
Consider `C1COCCN2CCOCCOCCN(CCO1)CCOCC2`, for which the growth inhibition in test [1] is 3.6%; in test [2], 11.2%; in test [3], -0.25%; in test [4], 12.7%; in test [5], 23.6%; in test [6], 23.7%.
Turning to `O=C(NC1CCCCC1)NC12CC3CC(CC(F)(C3)C1)C2`, the growth inhibition is -9.9% in test [1]; -12.8% in test [2]; -7.55% in test [3]; 5.65% in test [4]; -12.1% in test [5]; 6.7% in test [6].
Consider `COC(=O)CCC(CCC(=O)O)([N+](=O)[O-])[N+](=O)[O-]`, for which the growth inhibition was 2.05% in test [1]; -5.65% in test [2]; -6.3% in test [3]; -36.4% in test [4]; -12.1% in test [5]; -11.8% in test [6].
On to `CCCCCO[Si](OCCCCC)(OCCCCC)OCCCCC`, for which the growth inhibition in test [1] is 3.8%; in test [2], -9.3%; in test [3], 29.4%; in test [4], -4.4%; in test [5], 1.55%; in test [6], 10.9%.
Turning to `COC1c2ccccc2CC1(C)C` (stereo not drawn), the growth inhibition in test [1] is 13.8%; in test [2], 8.8%; in test [3] it was 5.65%; in test [4], -52.4%; in test [5] it was 10.3%; in test [6] it was 9.55%.
Regarding `NC(=O)c1ccc([N+](=O)[O-])cc1`, the growth inhibition in test [1] is 6%; in test [2] it was -5.15%; in test [3] it was 27.1%; in test [4], -24.8%; in test [5] it was -1.4%; in test [6] it was 15.3%.
`CN(C)C1=CC(=O)NC(c2ccccc2)C1` (stereo not drawn): the growth inhibition is -10.6% in test [1]; -17.4% in test [2]; -10.6% in test [3]; -14.2% in test [4]; -3.45% in test [5]; -11.6% in test [6].
Consider `CCCn1c(SCC)c2ccccc2c1-c1nc(F)nc(F)n1`, for which the growth inhibition is -11.8% in test [1]; -21.8% in test [2]; -6.75% in test [3]; 18.9% in test [4]; -20.7% in test [5]; 4.1% in test [6].
In the case of `O=C(Cc1ccccc1)NS(=O)(=O)c1ccccc1`, the growth inhibition in test [1] was 5.15%; in test [2] it was -5.8%; in test [3] it was -12.3%; in test [4], 9.15%; in test [5], -3.95%; in test [6] it was 4.2%.
Take `C=C(C)c1nc(C#N)c(N)o1`: the growth inhibition is 33% in test [1]; 5.6% in test [2]; -13.4% in test [3]; 4.5% in test [4]; -37.8% in test [5]; -33.4% in test [6].
As to `CCCNc1ncnc2ncn(C)c12`, the growth inhibition in test [1] is 12.4%; in test [2], -1.6%; in test [3] it was -12.9%; in test [4], 5.05%; in test [5] it was 7.35%; in test [6] it was 0.35%.
Consider `O=[N+]([O-])Cc1ccc(Cl)cc1`, for which the growth inhibition in test [1] is 4.6%; in test [2], 18.4%; in test [3], 13.1%; in test [4], -33%; in test [5] it was -19.7%; in test [6], 15.6%.
`COC1(C)C=NCC(C)(C)NC(=O)C(C)(OC)C=NCC(C)(C)NC1=O` (stereo not drawn): the growth inhibition was -12.4% in test [1]; -27.6% in test [2]; -29.4% in test [3]; -16.4% in test [4]; -21.6% in test [5]; -26.5% in test [6].
Regarding `COc1cccc(C2=NC(C(C)C)CO2)c1OC` (stereo not drawn), the growth inhibition is -11.3% in test [1]; -16.4% in test [2]; -15.8% in test [3]; 19.9% in test [4]; -8.35% in test [5]; -4.35% in test [6].
Consider `CCOC(=O)c1[nH]c(C)c(/C(C)=N\NC(N)=O)c1C`, for which the growth inhibition in test [1] was -20.2%; in test [2], -14.7%; in test [3], -7.4%; in test [4], -20.9%; in test [5], 8%; in test [6], 10.5%.
With `NC(=O)CNCc1ccccc1`, the growth inhibition was 0.3% in test [1]; -3.75% in test [2]; 12.7% in test [3]; -52% in test [4]; 0.25% in test [5]; 4.25% in test [6].
